From PubChem BioAssay (NCI)
This is part of a sample that, as a whole, favours compounds with a hit. Of some 83,000 tested, about 20% had one in any assay.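 Step 1: grow cells in 96-well plates. Step 2: add test compound at a single concentration. Step 3: incubate 48 h. Step 4: record percent growth.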 Unmarked numbers belong to inactive results. The source made the active and inactive calls. How the source made its calls: active means growth percent below 10; inactive means the rest.

Test system: MDA-MB-468 breast
Assay: NCI-60 one-dose screen, 48 h (100 = growth as untreated, 0 = no growth, -100 = all killed)
Conditions: 10 µM unless noted

SMILES	growth
N=C(N)c1nn(C2OC(CO)C(O)C2O)c2nc[nH]c(=O)c12 (centres undefined)	-59% (active)
N#Cc1c(N)nc(-c2cc(F)cc(C(F)(F)F)c2)nc1-c1ccccc1F	62.8%
CCOC(=O)c1cc(C(=O)c2ccc(OC)c(OC)c2)n2ccc(-c3ccccn3)cc12	74.9%
CC1=C(CCC(C)NCc2ccc(OCCCN3CCCCC3)cc2)C(C)(C)CCC1 (centres undefined)	-92.7% (active)
COc1ccc2nccc(/C=C/c3ccnc4ccc(OC)cc34)c2c1	110%
O=C(NNc1nc2cc(F)c(F)cc2n2cccc12)c1ccncn1	-25.6% (active)
Nc1nc(Nc2ccccc2SSc2ccccc2Nc2nc(N)nc(C(Cl)(Cl)Cl)n2)nc(C(Cl)(Cl)Cl)n1	86.6%
O=C1/C(=C/c2ccc(Cl)cc2)SC(=Nc2ccc(Cl)cc2)N1Cc1nc2ccccc2[nH]1	78.6%
COc1ccc(/C=C/C(=O)c2ccc([N+](=O)[O-])cc2)cc1	94.4%
CCCCCCCC/C=C\CCCCCCCCOc1cccc(CC(=O)NCC[N+](C)(C)C)c1	93.1%
COc1ccc(-c2nc(-c3nc4cc(Cl)c(Cl)cc4[nH]3)c3ccccn23)cc1	66.6%
Nc1nc(N)c2c(n1)NC(c1ccc(F)cc1)C1CCc3ccccc3C1=N2 (centres undefined)	5.4% (active)
COc1cc(/C(C#N)=C/c2nc3c(N4CCOCC4)nc(Cl)nc3n2C)cc(OC)c1OC	15%
COC(=O)c1ccc(CSc2nnc(-c3c(C)nc4ccc(C)cn34)o2)cc1	93.2%
